Reference: PubChem BioAssay (NCATS)
Records with an inconclusive call do not appear. Activity calls are given as the source filed them. Calls come from the whole dose curve; as a rule, active = well fitted curve in the direction sought with a large enough effect; inconclusive = small, poorly fitted or top-dose-only effect, or another doubt; inactive = no such curve, though single readings can be large; an effect the other way counts as inactive or inconclusive.

Experiments:
[1] = tested on: NIH3T3; assay: Cytotoxic Profiling of Annotated Libraries Using Quantitative High-Throughput Screening (AID 1296008); conditions: Five cell lines viability, CellTiter-Glo ATP luminescence, 48-72 h; active compounds read low; note: nearly all actives have a fitted effect of over 60% in size
Method in brief: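 Compounds were pin-transferred onto cells and incubated 48 or 72 hr at 37 degree Celsius, 95% humidity. CellTiter-Glo was added, plates sat 10 min at room temperature, then ATP-coupled luminescence was imaged as the viability read-out.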

[2] = tested on: HEK293T; assay: qHTS assay to identify novel small-molecules to repurpose for Merkel cell carcinoma treatment (AID 1296009); conditions: MCC and control cell lines, CellTiter-Glo viability, 72 h; at 44.8 µM (top of the series) unless noted; note: nearly all actives have a fitted effect of over 60% in size
Method in brief: (§1)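 Cells exposed to NPC (8-point) and MIPE (11-point) compound dilutions for 72 hr at 37 degree celsius; viability read by CellTiter-Glo luminescence, normalized to no-cell and DMSO in-plate controls.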

[3] = tested on: MCC-13; assay: as above; conditions: MCC and control cell lines, CellTiter-Glo viability, 72 h; series mostly up to 46 µM
Method in brief: as §1

[4] = tested on: MKL-1; assay: as above; conditions: MCC and control cell lines, CellTiter-Glo viability, 72 h; series mostly up to 46 µM
Method in brief: as §1

[5] = tested on: MKL-2; assay: as above; conditions: MCC and control cell lines, CellTiter-Glo viability, 72 h; series mostly up to 46 µM
Method in brief: as §1

[6] = tested on: UISO; assay: as above; conditions: MCC and control cell lines, CellTiter-Glo viability, 72 h; series mostly up to 46 µM
Method in brief: as §1

[7] = tested on: WaGa; assay: as above; conditions: MCC and control cell lines, CellTiter-Glo viability, 72 h; series mostly up to 46 µM
Method in brief: as §1

[8] = tested on: C33A; assay: Primary qHTS to identify gynecologic anti-cancer compounds using libraries of approved drugs and bioactive compounds (AID 1345084); conditions: Gynecologic cancer cell panel viability, ATPlite luminescence, 48 h; series mostly up to 57.5 µM; note: nearly all actives have a fitted effect of over 55% in size
Method in brief: (§2)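 Cytotoxicity screen measuring ATP content by luciferase luminescence. Each compound is applied at five concentrations for 48 h at 37 C with 5% CO2.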

[9] = tested on: CAOV3; assay: as above; conditions: Gynecologic cancer cell panel viability, ATPlite luminescence, 48 h; series mostly up to 57.5 µM
Method in brief: as §2

[10] = tested on: CASKI; assay: as above; conditions: Gynecologic cancer cell panel viability, ATPlite luminescence, 48 h; series mostly up to 57.5 µM
Method in brief: as §2

[11] = tested on: Es-2; assay: as above; conditions: Gynecologic cancer cell panel viability, ATPlite luminescence, 48 h; series mostly up to 57.5 µM
Method in brief: as §2

[12] = tested on: HeLa; assay: as above; conditions: Gynecologic cancer cell panel viability, ATPlite luminescence, 48 h; series mostly up to 57.5 µM
Method in brief: as §2

[13] = tested on: Hek293T; assay: as above; conditions: Gynecologic cancer cell panel viability, ATPlite luminescence, 48 h, control line for the selectivity index; series mostly up to 57.5 µM
Method in brief: as §2

[14] = tested on: JEG-3; assay: as above; conditions: Gynecologic cancer cell panel viability, ATPlite luminescence, 48 h; series mostly up to 57.5 µM
Method in brief: as §2

[15] = tested on: OV90; assay: as above; conditions: Gynecologic cancer cell panel viability, ATPlite luminescence, 48 h; series mostly up to 57.5 µM
Method in brief: as §2

[16] = tested on: PA-1; assay: as above; conditions: Gynecologic cancer cell panel viability, ATPlite luminescence, 48 h; series mostly up to 57.5 µM
Method in brief: as §2

[17] = tested on: SKOV3; assay: as above; conditions: Gynecologic cancer cell panel viability, ATPlite luminescence, 48 h; series mostly up to 57.5 µM
Method in brief: as §2

[18] = tested on: MCC-26; assay: qHTS assay to identify novel small-molecules to repurpose for Merkel cell carcinoma treatment (AID 1296009); conditions: MCC and control cell lines, CellTiter-Glo viability, 72 h; series mostly up to 46 µM; note: nearly all actives have a fitted effect of over 60% in size
Method in brief: as §1

[19] = tested on: NIH3T3; assay: as above; conditions: MCC and control cell lines, CellTiter-Glo viability, 72 h; at 44.8 µM (top of the series) unless noted
Method in brief: as §1
% is set by controls: 0 for no effect and ±100 for the full control effect.

COC(=O)N/N=C/c1c[n+]([O-])c2ccccc2[n+]1[O-]
inactive: max response [1] -11.1% | outcome [2] | outcome [3] | outcome [4] | outcome [5] | outcome [6] | outcome [7] | outcome [8] | outcome [9] | outcome [10] | outcome [11] | outcome [12] | outcome [13] | outcome [14] | Potency [15] | outcome [16] | outcome [17]

COc1cc(O)cc(O)c1
inactive: max response [1] -7.04% | outcome [2] | outcome [3] | outcome [18] | outcome [4] | outcome [5] | outcome [6] | outcome [7] | outcome [8] | outcome [10] | outcome [11] | outcome [12] | outcome [13] | outcome [14] | Potency [15] | outcome [16] | outcome [17]

O=c1[nH]c2cc(C(F)(F)F)c(N3CCOCC3)cc2n(CP(=O)(O)O)c1=O
inactive: outcome [1] | outcome [3] | outcome [18] | outcome [4] | outcome [5] | outcome [19] | outcome [6] | outcome [7] | outcome [8] | outcome [9] | outcome [10] | outcome [11] | outcome [12] | outcome [13] | outcome [14] | Potency [15] | outcome [16] | outcome [17]

Cc1ccsc1/C=C/C1=NCCCN1C
inactive: outcome [1] | outcome [3] | outcome [18] | outcome [4] | outcome [5] | outcome [19] | outcome [6] | outcome [7] | outcome [8] | outcome [9] | outcome [10] | outcome [11] | outcome [12] | outcome [13] | outcome [14] | Potency [15] | outcome [16]

CNCc1ccccc1
inactive: max response [1] 1.15% | outcome [2] | outcome [3] | outcome [18] | outcome [4] | outcome [5] | outcome [6] | outcome [7] | outcome [8] | outcome [9] | outcome [10] | outcome [11] | outcome [12] | outcome [13] | outcome [16] | outcome [17]

OCCN1C[C@H](O)[C@@H](O)[C@H](O)[C@H]1CO
inactive: max response [1] -3.52% | outcome [2] | outcome [3] | outcome [4] | outcome [5] | outcome [6] | outcome [7] | outcome [8] | outcome [9] | outcome [10] | outcome [11] | outcome [12] | outcome [13] | outcome [14] | Potency [15] | outcome [16] | outcome [17]

NC(=O)NS(=O)(=O)c1ccc(N)cc1
inactive: outcome [1] | outcome [3] | outcome [18] | outcome [4] | outcome [5] | outcome [19] | outcome [6] | outcome [7] | outcome [8] | outcome [9] | outcome [10] | outcome [11] | outcome [12] | outcome [13] | outcome [14] | Potency [15] | outcome [16] | outcome [17]

CCCCCCCCCCCCCCCCC(C(=O)O)C(O)(CC(=O)O)C(=O)O (configuration not stated)
inactive: max response [1] 0.574% | outcome [2] | outcome [3] | outcome [18] | outcome [4] | outcome [5] | outcome [6] | outcome [7] | outcome [8] | outcome [9] | outcome [10] | outcome [11] | outcome [12] | outcome [14] | Potency [15] | outcome [16] | outcome [17]

Cc1c(C)c2c(c(C)c1OC(=O)c1cccnc1)CC[C@@](C)(CCC[C@H](C)CCC[C@H](C)CCCC(C)C)O2
inactive: outcome [1] | outcome [3] | outcome [18] | outcome [4] | outcome [5] | outcome [19] | outcome [6] | outcome [7] | outcome [8] | outcome [9] | outcome [10] | outcome [11] | outcome [12] | outcome [13] | outcome [14] | Potency [15] | outcome [16] | outcome [17]

CC(=O)N1C[C@H](O)C[C@H]1C(=O)O
inactive: outcome [1] | outcome [3] | outcome [18] | outcome [4] | outcome [5] | outcome [19] | outcome [6] | outcome [7] | outcome [8] | outcome [9] | outcome [10] | outcome [11] | outcome [12] | outcome [13] | outcome [14] | Potency [15] | outcome [16]

NC(=O)c1ccc([N+](=O)[O-])cc1Cl
inactive: outcome [1] | outcome [3] | outcome [18] | outcome [4] | outcome [5] | outcome [19] | outcome [6] | outcome [7] | outcome [8] | outcome [9] | outcome [10] | outcome [11] | outcome [12] | outcome [13] | outcome [14] | Potency [15] | outcome [16] | outcome [17]

COc1ccc(O)cc1
inactive: max response [1] -13.1% | outcome [2] | outcome [3] | outcome [18] | outcome [4] | outcome [6] | outcome [7] | outcome [8] | outcome [9] | outcome [10] | outcome [11] | outcome [12] | outcome [13] | outcome [14] | Potency [15] | outcome [16] | outcome [17]

Cc1cc(=O)[nH]c(=S)[nH]1
inactive: outcome [1] | outcome [3] | outcome [18] | outcome [4] | outcome [5] | outcome [19] | outcome [6] | outcome [7] | outcome [8] | outcome [9] | outcome [10] | outcome [11] | outcome [12] | outcome [13] | outcome [14] | Potency [15] | outcome [16]

CN1CC(=O)NC1=N
inactive: max response [1] -1.3% | outcome [2] | outcome [3] | outcome [18] | outcome [4] | outcome [5] | outcome [6] | outcome [7] | outcome [8] | outcome [9] | outcome [10] | outcome [11] | outcome [12] | outcome [13] | outcome [14] | Potency [15] | outcome [17]

NS(=O)(=O)c1cc(-c2nn[nH]n2)c(NCc2cccs2)cc1Cl
inactive: max response [1] -0.0304% | outcome [2] | outcome [3] | outcome [18] | outcome [4] | outcome [5] | outcome [6] | outcome [7] | outcome [8] | outcome [9] | outcome [10] | outcome [11] | outcome [12] | outcome [13] | outcome [14] | outcome [16]
